Bioassay records from PubChem BioAssay.
sdo1 growth – compounds rescuing growth of sdo1-depleted yeast, bone marrow failure model | S. cerevisiae sdo1-depleted JHY4D growth rescue, OD600 30 h; hits give high values; pdr5 snq2 efflux-pump mutant strain | z-score at 10 µM | 140,000 compounds, 0.21% hits;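 active = z-score above 3 at both the 24 hr and the 30 hr optical density reads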;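 note: z-score against mean and SD of all compound wells on the same plate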
E-sel TNF inh – TNF alpha driven E-selectin expression inhibition. HUVEC TNFa-induced E-selectin immunofluorescence, high content. inhibition, % at 2 µM. 120,000 compounds, 0.71% hits. AID 1246;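 active = inhibition above the batch mean plus 3 SD, and confirmed as a hit on visual image review, cut at about 43% in these data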;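 note: 0% = TNF-stimulated DMSO wells and 100% = unstimulated control wells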
Phagocyt inh – blocks phagocytosis by macrophages; J774A.1 macrophage IgG-bead phagocytosis, imaging; inhibition, % at 5 µM; 110,000 compounds, 0.07% hits;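 active = inhibition above the mean of the plate negative controls plus 5 SD, cut at about 13% in these data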;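 note: phagocytic index as fraction of beads internalized from green versus red external bead signal; plate controls were DMSO negative control for no effect and cytochalasin-D positive control for full effect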
cytoskel mod – modifiers of cytoskeleton assembly. HUVEC TNFa F-actin phalloidin imaging, high content. inhibition, % at 2 µM. 91,000 compounds, 0.18% hits. AID 836;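 active = inhibition above the batch mean plus 3 SD and confirmed as a hit by visual image inspection, cut at about 30% in these data, passing the limit was not always enough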
VCAM1 TNFa inh – reduces TNF alpha induced VCAM1 expression in HUVEC; 95,000 compounds, 0.48% hits; inhibition, % at 2 µM; HUVEC TNFa-induced VCAM-1 immunofluorescence, high-content imaging; AID 802;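 active = inhibition above the batch mean plus 3 SD, with images confirmed as a hit by eye, cut at about 37% in these data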;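 note: 0% = TNF-stimulated DMSO wells and 100% = unstimulated control wells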
HUVEC tox TNFa – HUVEC cytotoxicity counter-screen, TNF alpha stimulated | HUVEC TNFalpha-stimulated, Hoechst cell count, imaging | cell count reduction, % at 2 µM | 93,000 compounds, 0.17% hits | AID 848;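 active = cell count reduction exceeding the screen mean by over 5 SD, scaled to untreated wells per plate, cut at about 78% in these data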;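 note: cells counted after 24 h of TNF alpha exposure following the 1 h pretreatment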
* marks the source's active call; other numbers are inactive results; . = no result shown; [ ] = dose if it differs, or a comment. This is a sample that favours compounds with a hit; in the whole collection about 1.2% have one here.

SMILES	sdo1 growth	E-sel TNF inh	Phagocyt inh	cytoskel mod	VCAM1 TNFa inh	HUVEC tox TNFa
CCN1C(=O)c2cccc3c(NC(=O)c4cccc(N5C(=O)CCC5=O)c4)ccc1c23	1.15	60.1*	-3.3	-25.3	0.9	-17.5
CC(OC1=CC(=O)CCC1)C(=O)c1ccccc1 (centres undefined)	-0.1	13.1	187.1*	5.2	-4.4	6.8
CCOC(=O)c1cnc(-n2nc(C)cc2C)nc1N1CCOCC1	1.58	.	1.2	-27.2	92.5*	73.9
CCNCC(O)COCC(O)CNCC (centres undefined)	1	-12.0	.	9.6	62.1*	77.6
O=c1cc(CO)oc(CN2CCN(c3ccccc3)CC2)c1O	0.9	1.6	-2.1	-12.1	15.5	86.1*
Cc1c(Nc2cc(Cl)c3nonc3c2[N+](=O)[O-])c(=O)n(-c2ccccc2)n1C	.	99.9*	.	.	.	.
CCn1nc(C(=O)Nc2ccc(S(=O)(=O)Nc3nccs3)cc2)c2ccccc2c1=O	0.71	60.9*	-2.0	1.5	-25.0	11.4
CCC(=O)c1ccc(N2CCOCC2)c(F)c1	-0.09	56.5*	.	-18.1	4.7	-14.2
COc1cccc(-c2cc3c(=O)n(-c4ccccc4)c(=S)[nH]c3s2)c1	0.73	66.3*	-1.7	26.6	18.4	-30.3
O=C(CSc1ncn[nH]1)Nc1ccccc1C(=O)O	-0.64	-16.5	-0.4	-6.1	13.2	-35.6
Cc1ccc2[nH]c(-c3ccccc3)cc(=O)c2c1	0.09	.	4.2	-105.8	63.7*	37.0
COc1cc(NC(=O)CN2C(=O)NC(C)(CCC(C)C)C2=O)cc(OC)c1 (centres undefined)	0.38	-1.3	0.4	27.0	5.7	-30.8
O=C(Nc1nc2ccccc2s1)C1c2ccccc2Oc2ccccc21	-2.16	.	-14.1	.	.	.
O=C(CSc1nc(CCC2CCCC2)nc2ccccc12)NCc1ccc2c(c1)OCO2	-1.53	-20.1	-8.9	.	.	.
CC(/C=N/NC(=O)c1cc(-c2ccncc2)nc2ccccc12)=C\c1ccco1	-0.8	41.2	2.5	-14.4	87.1*	65.0
CCc1c(C)nc2c(OC)cccc2c1SCCC(=O)O	0.57	.	36.8*[artifact]	.	.	.
COc1ccc(CCNC(=O)COc2ncnc3cc([N+](=O)[O-])ccc23)cc1	0.14	74.1*	-9.2	.	.	.
Cn1c(NC(=O)C2c3ccccc3Oc3ccccc32)cc(=O)n(C)c1=O	-0.35	17.1	-0.5	-34.0	93.6*	64.7
C=CCN(C(=O)CCC(=O)O)C1CC(=O)N(c2ccc(OCCC)cc2)C1=O (centres undefined)	0.14	92.4*	2.8	.	.	.
COCCNC(=O)c1ccccc1NC(=O)c1cccc([N+](=O)[O-])c1C	.	60.4*	.	.	.	.
Cc1cc(SCC(=O)c2cccs2)nc2ccccc12	-1.08	75.2*	-4.6	.	.	.
CCCCCCCNC(=O)C1CC(=O)N(C)C(=Nc2ccc(OC)cc2)S1 (centres undefined)	-1.55	.	-0.4	.	.	.
C=CC(=O)Nc1ccc(Br)cc1	0.35	12.1	-1.1	-1.9	52.4*	5.4
Fc1ccccc1SCc1nnc(-c2ccccc2Br)o1	.	67.7*	.	.	.	.
Cc1ccc(Cn2c(CN3CCOCC3)nc3c2c(=O)n(C)c(=O)n3C)cc1	-0.4	-22.7	.	7.6	13.9	.
SMILES	sdo1 growth	E-sel TNF inh	Phagocyt inh	cytoskel mod	VCAM1 TNFa inh	HUVEC tox TNFa
COc1ccc(Cn2c(=O)[nH]c3cc(C(=O)N4CCN(c5ccccn5)CC4)ccc3c2=O)cc1	.	30.4	.	.	.	.
Cc1cnc(NC(=O)c2sc3ccccc3c2Cl)s1	-0.23	-26.4	-2.7	.	.	.
Cc1ccc(N2C(=O)[C@@H]3C(C(=O)CCN4C(=O)c5ccccc5C4=O)=NN[C@@H]3C2=O)cc1	2.05	65.4*	-5.0	.	.	.
CC(C)C(=O)Nc1ccc(C(=O)NNC(=O)NC2CCCCC2)cc1	1.41	-52.5	-3.6	1.7	36.1*	27.7
CCCOc1ccc(/C(O)=C2/C(=O)C(=O)N(CCOC)C2c2cccnc2)cc1 (centres undefined)	0.51	-10.9	-0.8	-25.9	86.8*	80.4*
CC1Cc2cc(/C(O)=C3/C(=O)C(=O)N(CCCn4ccnc4)C3c3cccnc3)ccc2O1 (centres undefined)	0.45	-67.6	.	17.3	11.5	-18.2
CCOc1cc(C2CC(=O)N3CN(C4CCCCC4)CSC3=C2C#N)ccc1O (centres undefined)	1.5	.	-0.4	1.9	38.5	82.2*
Cc1nc(S(=O)(=O)N(C)Cc2ccccc2)c(C#N)c(C)c1Cl	0.11	-7.1	.	-47.9	78.2*	92.0*
O=C(Nc1ccc2c(c1)OCO2)NC1CCN(Cc2ccccc2)CC1	1.19	-15.7	27.6*[artifact]	21.6	-0.9	-13.2
CCN(CC)S(=O)(=O)c1ccc(C(=O)NCC(c2ccc(OC)cc2)N2CCOCC2)cc1 (centres undefined)	.	-5.9	.	.	.	.
COc1cc(/C=C/C(=O)c2ccc(NS(=O)(=O)c3ccc(C)cc3)cc2)ccc1OC(F)F	-0.16	.	0.1	.	.	.
CC(=O)NCc1ccc(S(=O)(=O)NC(C(=O)O)C(C)C)cc1 (centres undefined)	.	-24.5	.	.	.	.
CC(=O)C1=C(C)NC(SCc2cccc3ccccc23)=C(C#N)C1c1ccco1 (centres undefined)	-0.06	67.0*	-8.5	.	.	.
O=S(=O)(c1ccc2c(c1)C(=NO)c1cc(S(=O)(=O)N3CCCCC3)ccc1-2)N1CCCCC1	-0.49	5.7	5.9	59.6*	99.8*	90.3*
O=C(Nc1ccc2nc(SCc3ccc(Cl)cc3)sc2c1)c1ccccc1C(=O)N1CCOCC1	-1.22	53.0*	.	-18.9	26.4	18.5
Cc1nc(SCC(N)=O)c([N+](=O)[O-])[nH]1	.	62.8*	.	.	.	.
Cc1ccc(C(=O)NCCCn2ccnc2)cn1	-0.13	14.5	4.0	30.2*	-5.3	-42.6
NS(=O)(=O)c1ccc(Nc2nc3ccccc3nc2NS(=O)(=O)c2cccc([N+](=O)[O-])c2)cc1	.	-17.6	.	.	.	.
O=C(N/N=C/c1ccccc1OCC(=O)N1CCCC1)C(=O)Nc1ccccc1F	0.66	.	-3.3	.	.	.
Cc1ccc(C)c(NC(=O)CSc2nnc([C@@H](N)Cc3ccccc3)o2)c1	-0.58	61.7*	-1.1	3.7	2.9	0.7
Cc1ccc2nc(-c3ccc(NS(C)(=O)=O)cc3)cc(-c3ccccc3)c2c1	-1.65	-8.7	.	9.9	5.8	.
Cc1cc(OC(=O)c2ccc(S(=O)(=O)N(C)C)cc2)c([N+](=O)[O-])c(=O)[nH]1	.	-32.4	.	.	.	.
O=S(=O)(/C=C/c1ccccc1)N1CCN(c2ccccc2)CC1	1.06	-33.3	-0.6	13.5	-9.4	-29.6
Cc1nc(NC(=O)c2ccccc2[N+](=O)[O-])sc1C(=O)N(C)C	0.21	13.2	-2.8	.	.	.
Cc1nc(NC(=O)c2oc3ccccc3c2C)sc1C(=O)N(C)C	0.46	96.0*	.	-12.1	-3.7	0.0
